Screens from PubChem.
BLM helicase inh: blocks DNA unwinding by human BLM helicase; P54132; recombinant BLM DNA unwinding, fluorescence dequenching; Potency, µM (doses to about 56.1 µM), inactives show at the highest dose activity change, negative = inhibition, hits mostly inhibitors; actives 0.2% (n = 350,000); AID 2528;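 note: plate controls were vehicle for no effect and no enzyme for full effect; nearly all actives have a fitted effect of over 35% in size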
WRN inhibitor: WRN helicase (human) inhibition; actives 0.46% (n = 360,000); Potency, µM (top dose mostly 114 µM), inactives show top-dose activity change, negative = inhibition, hits mostly inhibitors; Q14191; AID 651768; WRN helicase unwinding, fluorescent forked duplex, kinetic; note: % is set by controls: 0 for no effect and ±100 for the full control effect; nearly all actives have a fitted effect of over 55% in size
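Primary qHTS, 1536-well format. 20 nM WRN + compound, 15 min RT; start with 100 nM forked fluorophore/quencher duplex, 2 mM ATP (final); kinetic read ex 525/em 598 nm.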
APEX1 inh: blocks human APE1 abasic DNA cleavage. P27695. recombinant APE1, TAMRA/BHQ-2 abasic DNA cleavage fluorescence. Potency, µM (doses to about 65.8 µM), for the others: at the highest dose activity change, negative = inhibition, most hits filed as inhibitors. actives 0.35% (n = 350,000). AID 2517;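 note: plate controls were vehicle for no effect and reference inhibitor for full effect; nearly all actives have a fitted effect of over 55% in size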
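Step 1: APE1 (0.75 nM) with compound, 15 min RT. Step 2: add 50 nM fluorophore/quencher THF duplex. Step 3: three fluorescence reads 60 s apart (525/598 nm); read 3 minus read 1 = reaction progress.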
RECQ1 inh: inhibitors of human RECQ1 DNA helicase; AID 2549; RECQ1 DNA unwinding, red fluorescence kinetic read; actives 0.54% (n = 240,000); Potency, µM (doses to about 57.3 µM), for the others: at the highest dose activity, negative = inhibition, actives largely listed as inhibitors; P46063;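 note: plate controls were vehicle for no effect and no enzyme for full effect; nearly all actives have a fitted effect of over 30% in size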
Target sequence (P46063 whole entry, looked up): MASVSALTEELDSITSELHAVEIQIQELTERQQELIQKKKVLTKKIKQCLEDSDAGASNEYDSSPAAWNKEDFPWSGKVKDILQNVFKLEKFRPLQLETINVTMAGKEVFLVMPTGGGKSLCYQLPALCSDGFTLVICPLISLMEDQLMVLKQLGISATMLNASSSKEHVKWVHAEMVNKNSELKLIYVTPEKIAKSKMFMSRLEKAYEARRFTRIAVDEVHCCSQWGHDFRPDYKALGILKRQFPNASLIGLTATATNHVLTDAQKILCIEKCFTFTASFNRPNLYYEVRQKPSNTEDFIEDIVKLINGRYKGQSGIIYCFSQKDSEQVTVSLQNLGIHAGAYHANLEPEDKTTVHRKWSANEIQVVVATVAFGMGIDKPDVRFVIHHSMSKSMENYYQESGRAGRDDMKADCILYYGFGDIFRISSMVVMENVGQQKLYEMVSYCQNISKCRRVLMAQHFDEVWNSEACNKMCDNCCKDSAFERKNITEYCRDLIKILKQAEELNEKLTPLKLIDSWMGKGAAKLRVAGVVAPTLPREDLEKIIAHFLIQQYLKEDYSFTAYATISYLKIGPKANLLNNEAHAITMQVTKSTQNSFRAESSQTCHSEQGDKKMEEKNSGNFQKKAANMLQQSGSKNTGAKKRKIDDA
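50 nM RECQ1T1 preincubated 15 min with compound in Tris pH 8.0 buffer with MgCl2, DTT, Tween-20 and 2.5 ug/ml poly(dI-dC); started with 200 nM TAMRA/BHQ-2 forked duplex and 2 mM ATP. Unwinding read as fluorescence (525/598 nm), two reads 2 h apart.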
FEN1 inh-1: inhibitors of human flap endonuclease 1 | AID 588795 | actives 0.35% (n = 390,000) | Potency, µM (series often up to 114 µM), for the others: at the highest dose activity change, negative = inhibition, usual class: inhibitors | Recombinant FEN1 flap cleavage, fluorescence, 15 min; note: % is set by controls: 0 for no effect and ±100 for the full control effect; nearly all actives have a fitted effect of over 65% in size
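Concentration–response screening of FEN1 (10 nM): 15 min compound preincubation at room temperature, reaction started with 50 nM substrate and read at 0 and 15 min. Corrected, normalized data were fitted by a four-parameter Hill equation.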
FEN1 inh-2: confirmation of human FEN1 inhibitors. AID 720498. shares compounds with FEN1 inh-1. Potency, µM, hits mostly inhibitors. FEN1 flap cleavage, TAMRA/BHQ2 fluorogenic DNA substrate. actives 79% (n = 880); note: nearly all actives have a fitted effect of over 60% in size
Starred values were filed as active, the others as inactive; i = inactive; ? = inconclusive; . = not tested or not shown; [ ] = dose if it differs, or a comment. Sampled rows, rich in hits. Any-hit rate of the full collection: about 0.87%. Calls come from the whole dose curve; as a rule, active = well fitted curve in the direction sought with a large enough effect; inconclusive = small, poorly fitted or top-dose-only effect, or another doubt; inactive = no such curve, though single readings can be large; an effect the other way counts as inactive or inconclusive. Potency is the fitted concentration of half-maximal effect.

SMILES | BLM helicase inh | WRN inhibitor | APEX1 inh | RECQ1 inh | FEN1 inh-1 | FEN1 inh-2
COc1ccc2sc(/C=C/c3ccccc3O)[n+](C)c2c1 | -2.4% | ? | -5.7% | ? | 39.8µM* | 84.9*
CCO[C@@H]1O[C@H](C(COCc2ccccc2)OCc2ccccc2)[C@H](OCc2ccccc2)[C@H]1O (some centres undefined) | . | . | 0.1%[21 µM] | . | . | .
CCOC(=O)C1=C(CSc2nc(CC)c(C)cc2C#N)OC(N)=C(C#N)C1c1ccccc1 (centres undefined) | -13.2% | -45.0%[57.1 µM] | -6.3% | -22.7% | -18.7% | .
N#CC(C#N)=C1C=C2C=C(N3CCCCCC3)CCC2CC1 (centres undefined) | 12.6µM* | 15µM* | ? | 28.2µM* | ? | 67.5*
COc1ccc(S(=O)(=O)N2CCOCC2)cc1NC(=O)COC(=O)c1ccc([N+](=O)[O-])s1 | . | -13.1%[11.6 µM] | ? | . | -19.6% | 6.75*
CCOC(=O)C1=C(C)N=c2s/c(=C\c3ccc(OCC(=O)O)cc3)c(=O)n2C1c1ccc(Cl)cc1 (centres undefined) | ? | ? | 10.6µM* | . | ? | 75.7*
c1ccc2c(NCCc3c[nH]c4ccccc34)c3ccccc3nc2c1 | 5.6% | 25.1µM* | ? | . | ? | 21.3*
CN(C)CCCNc1cc(O)c2ncccc2c1 | . | . | 33.5% | . | -26.9% | 37.9*
Cc1ccc(C)c(Nc2nc3c(S(=O)(=O)c4ccc(Br)cc4)nnn3c3ccsc23)c1 | ? | . | . | . | ? | ?
CCN1/C(=C/C=C/c2oc3ccc(-c4ccccc4)cc3[n+]2CC)Oc2ccc(-c3ccccc3)cc21 | 22.4µM* | 4.74µM* | 5.5% | -18.4% | 31.6µM* | 26.9*
CCN(CC)CCOc1ccc2c(c1)C(=NO)c1cc(OCCN(CC)CC)ccc1-2 | -70.5% | 35.5µM* | -14.6% | 31.2% | 12.6µM* | 8.49*
COc1ccccc1C(=O)Nc1nnc(SCc2cc(=O)c3cc(Cl)ccc3[nH]2)s1 | -26.8% | . | . | . | -8.5% | .
COc1ccc(COCC(O)CN2CCC(CN3C(=O)c4cccc5cccc(c45)C3=O)CC2)cc1OC (centres undefined) | 127.3% | 17.6% | -6.3% | 13.9% | ? | ?
CC(=O)Nc1ccc(C=NNc2ccc(S(=O)(=O)Nc3ccccc3C(=O)O)cc2[N+](=O)[O-])cc1 | . | ? | -4.1% | . | 50.1µM* | 84.9*
COc1ccc(C(=O)CCc2ccccc2)c(O)c1 | . | -1.7% | . | . | -10.5% | .
CCCCn1c(N)c(N(CCC(C)C)C(=O)COC(=O)c2ccc([N+](=O)[O-])s2)c(=O)[nH]c1=O | . | -5.6% | -40.4% | . | -16.7% | 7.57*
C/C(=N/NC(=O)c1ccco1)c1cccc(NC(=O)c2ccc(C)s2)c1 | -3.3% | -4.0%[11.6 µM] | -3.1% | 5.9% | -6.6% | ?
COC(=O)c1ccccc1-c1c2ccc(=N)cc-2oc2cc(N)ccc12 | . | 4.74µM* | 26.7µM* | . | 28.2µM* | 67.5*
Cc1cc2nc(N=C(N)N)nc(C)c2cc1C | 107.1% | 77.5% | -2.5% | 23.2% | 17.8µM* | 67.5*
O=C1C=CC(=O)c2c(O)c(N3CCN(CCO)CC3)c(Cl)c(O)c21 | . | 31.6µM* | . | . | ? | 75.7*
O=C1S/C(=C\c2cccs2)C(=O)N1c1ccc(O)cc1 | -8.8% | -0.6% | 6.2% | . | -2.3% | .
Nc1ccc2cc3[nH]c4cc(N)ccc4c3nc2c1 | . | 25.1µM* | . | . | 11.2µM* | 12*
CCn1cc(C(=O)O)c(=O)c2cc(F)c(N/N=C/c3ccccc3[N+](=O)[O-])cc21 | -10.0% | ? | 0.8% | -7.3% | -20.0% | 7.57*
O=C1S/C(=C/c2ccc(N3CCOCC3)o2)C(=O)N1Cc1ccc(F)cc1 | -2.4% | -6.8% | -5.7% | -8.2% | -5.4% | .
Cc1cc(C)c2nc3nc(C)c(C)cc3c(N)c2c1 | 185.5% | 7.7%[11.6 µM] | -4.6% | i | 44.7µM* | 23.9*
Cc1ccc(-n2c(O)c(C=Nc3ccccc3-c3n[nH]c(=S)[nH]c3=O)c3ccccc3c2=O)c(C)c1 | -9.4% | 0.4% | 15.7% | i | ? | .
CC(C)(C)n1ncc2c(=O)n(Cc3cccc(Oc4ccccc4)c3)cnc21 | . | . | -2.6% | . | 5.3% | .
Cc1csc(NCC(=O)c2c(C)[nH]c3ccccc23)n1 | . | . | . | . | -14.7% | .
COc1ccccc1NC(=O)c1cnc(SCC(=O)N2CCOCC2)n(C)c1=O | -2.2% | . | . | . | -9.9% | .
